Activity calls are given as the source filed them.
Columns and labels:
[1] = optical density shifts of acrAB sulA E. coli – strain DRC41, OD650, 48 h, E. coli filamentation inducer project, primary screen (AID 1152); details: higher = more signal, called active from +8 up or from −8 down;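 further: E. coli MC1000 strain DRC41 lacking acrAB efflux pump and sulA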
[2] = probe aLefty1 binding on compound microarray – biochemical, small-molecule microarray, 635/667 nm fluorescence, primary screen (AID 1153); details: higher = more signal;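 further: score merges spot fluorescence with signal-to-noise ratio from the scanned slide images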
[3] = plasmodial surface anion channel blockers, osmotic lysis – cell-based, P. falciparum Indochina, OD700, 1 h, primary screen (AID 1154); details: P. falciparum Indochina infected RBC osmotic lysis, higher = more signal, called active from +8 up or from −8 down
[4] = plasmodial surface anion channel blockers, osmotic lysis – cell-based, P. falciparum Indochina, OD700, 2 h, primary screen (AID 1155);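 further: lysis reports solute entry through the parasite surface anion channel PSAC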; details: P. falciparum Indochina infected erythrocytes, higher = more signal, called active from +8 up or from −8 down
[5] = changes in parasitized red cell lysis, either direction – P. falciparum Indochina, OD700, 3 h, PSAC antagonist project, primary screen (AID 1156); details: P. falciparum-infected erythrocytes, osmotic lysis, higher = more signal, called active from +8 up or from −8 down
[6] = plasmodial surface anion channel blockers, osmotic lysis – cell-based, P. falciparum Indochina, OD700, 18 h, primary screen (AID 1157); details: P. falciparum Indochina infected erythrocytes, osmotic lysis OD700, 18 h; higher = more signal, called active from +8 up or from −8 down
[7] = S6 kinase pathway phospho-S6 level changes – cell-based, A549, cytoblot, luminescence, serum-stimulated, primary screen (AID 1158); details: 5 h, higher = more signal;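 further: serum-stimulated A549 lung adenocarcinoma cells; signal is phosphorylated S6 detected by cytoblot immunostaining with HRP secondary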
[8] = target: NADPH oxidase 2 (Homo sapiens) (UniProt P04839); experiment: compounds shifting NOX2 Amplex Red fluorescence – cell-based, HEK293-NOX2, PMA-stimulated, NOX inhibitor project, primary screen (AID 1159); details: 45 min, higher = more signal, called active from +8 up or from −8 down; further: test concentration not given here
Chain of NADPH oxidase 2 (Homo sapiens) (P04839 whole entry, looked up): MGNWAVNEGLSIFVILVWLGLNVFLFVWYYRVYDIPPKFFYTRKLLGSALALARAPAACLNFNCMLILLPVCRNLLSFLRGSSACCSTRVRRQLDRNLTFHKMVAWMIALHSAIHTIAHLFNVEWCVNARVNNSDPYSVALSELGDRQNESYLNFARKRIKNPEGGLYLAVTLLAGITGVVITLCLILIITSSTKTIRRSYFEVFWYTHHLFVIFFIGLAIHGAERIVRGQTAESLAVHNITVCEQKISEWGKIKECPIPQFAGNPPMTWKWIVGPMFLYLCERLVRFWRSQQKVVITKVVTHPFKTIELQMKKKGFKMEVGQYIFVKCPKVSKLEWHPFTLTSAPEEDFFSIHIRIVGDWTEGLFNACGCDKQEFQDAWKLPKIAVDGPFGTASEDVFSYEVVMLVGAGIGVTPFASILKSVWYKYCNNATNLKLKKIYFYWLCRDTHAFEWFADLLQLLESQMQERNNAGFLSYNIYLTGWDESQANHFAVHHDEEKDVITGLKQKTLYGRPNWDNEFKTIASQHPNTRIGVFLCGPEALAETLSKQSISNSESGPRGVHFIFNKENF

[9] = target: NADPH oxidase 4 (Homo sapiens) (UniProt Q9NPH5); experiment: compounds shifting NOX4 Amplex Red fluorescence – cell-based, HEK293-NOX4, tetracycline-induced, NOX inhibitor project, primary screen (AID 1160); details: HEK293-NOX4, Amplex Red H2O2 fluorescence, 45 min; higher = more signal, called active from +8 up or from −8 down
Chain of NADPH oxidase 4 (Homo sapiens) (Q9NPH5 whole entry, looked up): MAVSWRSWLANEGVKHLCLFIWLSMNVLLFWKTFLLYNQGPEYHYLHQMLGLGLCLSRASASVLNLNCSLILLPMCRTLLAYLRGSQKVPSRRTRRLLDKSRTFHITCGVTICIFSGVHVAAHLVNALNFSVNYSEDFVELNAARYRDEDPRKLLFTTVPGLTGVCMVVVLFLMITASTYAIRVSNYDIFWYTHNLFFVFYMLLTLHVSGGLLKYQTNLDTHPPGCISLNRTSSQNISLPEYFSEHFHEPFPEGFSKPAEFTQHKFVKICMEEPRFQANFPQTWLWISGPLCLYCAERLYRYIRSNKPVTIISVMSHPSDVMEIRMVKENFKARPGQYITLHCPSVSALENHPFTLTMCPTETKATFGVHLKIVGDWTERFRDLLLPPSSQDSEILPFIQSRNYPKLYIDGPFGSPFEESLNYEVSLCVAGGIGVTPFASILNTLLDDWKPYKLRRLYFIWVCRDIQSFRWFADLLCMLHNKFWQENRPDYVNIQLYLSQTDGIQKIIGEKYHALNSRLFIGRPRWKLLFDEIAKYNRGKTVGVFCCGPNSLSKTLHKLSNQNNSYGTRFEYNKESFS

[10] = target: NADPH oxidase 5 (Homo sapiens) (UniProt Q96PH1); experiment: compounds shifting NOX5 Amplex Red fluorescence – cell-based, HEK293-NOX5, NOX inhibitor project, primary screen (AID 1161); details: HEK293-NOX5, ionomycin, 45 min, higher = more signal
Chain of NADPH oxidase 5 (Homo sapiens) (Q96PH1 whole entry, looked up): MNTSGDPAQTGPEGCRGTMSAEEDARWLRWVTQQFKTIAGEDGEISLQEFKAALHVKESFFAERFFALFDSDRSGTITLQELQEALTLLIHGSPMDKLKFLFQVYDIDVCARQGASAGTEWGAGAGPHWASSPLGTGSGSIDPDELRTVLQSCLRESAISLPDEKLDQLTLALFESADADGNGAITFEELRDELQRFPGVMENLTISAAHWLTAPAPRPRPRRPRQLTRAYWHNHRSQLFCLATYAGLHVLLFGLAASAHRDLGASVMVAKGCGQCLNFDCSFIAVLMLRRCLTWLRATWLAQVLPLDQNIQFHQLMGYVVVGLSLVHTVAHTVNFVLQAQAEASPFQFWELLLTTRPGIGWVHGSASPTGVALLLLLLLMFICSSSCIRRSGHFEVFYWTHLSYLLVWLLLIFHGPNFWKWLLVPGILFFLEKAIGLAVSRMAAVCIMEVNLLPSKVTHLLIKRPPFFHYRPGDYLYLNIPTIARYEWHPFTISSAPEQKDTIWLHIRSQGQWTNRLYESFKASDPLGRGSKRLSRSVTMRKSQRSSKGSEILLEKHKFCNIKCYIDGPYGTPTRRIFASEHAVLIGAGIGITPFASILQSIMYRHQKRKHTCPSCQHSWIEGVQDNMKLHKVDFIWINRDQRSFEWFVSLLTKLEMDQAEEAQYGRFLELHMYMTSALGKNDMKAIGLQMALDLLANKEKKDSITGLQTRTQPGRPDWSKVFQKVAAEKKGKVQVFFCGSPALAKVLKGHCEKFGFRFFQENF

Row | Structure (SMILES) | z-score [1] | composite z-score [2] | z-score [3] | z-score [4] | z-score [5] | z-score [6] | z-score [7] | z-score [8] | z-score [9] | z-score [10]
1 | O=C(C1N=C(c2ccc(OCCCO)cc2)N(c2ccccc2)O1)N1CCCCC1 (stereo not given) | 0.666 (inactive) | 0.0338 | 13.2 (active) | 1.66 (inactive) | 0.374 (inactive) | 0.423 (inactive) | -0.0704 | 1.12 (inactive) | 0.209 (inactive) | -0.404
2 | COc1ccc([Si](C)(C)[C@@H]2[C@@H](CC(=O)N(CCO)Cc3ccccc3)O[C@]3(C(=O)N(Cc4cccc(N5CCCCC5=O)c4)c4ccccc43)[C@H]2C)cc1 | 0.152 (inactive) | 0.527 | 4.33 (inactive) | 1.85 (inactive) | 0.422 (inactive) | 1.14 (inactive) | 1.19 | 0.609 (inactive) | 1.28 (inactive) | 3.58
3 | O=C1C2C=CC(C(O)c3cccc(O)c3)N(Nc3ccc([N+](=O)[O-])cc3)C2C(=O)N1c1ccccc1 (stereo not given) | -0.367 (inactive) | 0.0361 | 23.8 (active) | 5.34 (inactive) | 3.57 (inactive) | 1.22 (inactive) | -0.609 | -2.1 (inactive) | -4.41 (inactive) | -4.26
4 | COC(=O)C/C=C/C[C@]1(O)C(=O)N(C)c2ccccc21 | 2.8 (inactive) | -0.147 | -0.526 (inactive) | -0.562 (inactive) | -0.679 (inactive) | -1.87 (inactive) | 1.26 | -0.563 (inactive) | 0.4 (inactive) | 0.882
5 | O=C1OCCC=C[C@H]2OC34C=CCN(c5ccc6ccccc6c5)C(=O)[C@H]3N(CCCO)C(=O)[C@@H]4C12 (stereo not given in full) | 0.181 (inactive) | -0.291 | 0.204 (inactive) | -0.568 (inactive) | 0.676 (inactive) | -1.27 (inactive) | 0.684 | 0.755 (inactive) | -0.644 (inactive) | 0.741
6 | NCCCCCNC(=O)[C@@H]1C[C@@H]2C(=O)N[C@@H](CCCCN)C(=O)N2[C@@H]1c1ccc(O)cc1 | -0.175 (inactive) | 0.739 | 3.95 (inactive) | 1.74 (inactive) | -2.34 (inactive) | 0.937 (inactive) | -0.912 | 1.5 (inactive) | 1.85 (inactive) | 1.48
7 | COc1cccc(C)c1NC(=O)O[C@H]1[C@H](OC(=O)Nc2ccc3c(c2)OCO3)[C@@H](OC(=O)Nc2ccc3c(c2)OCO3)[C@@H](OC)O[C@@H]1CO | 0.132 (inactive) | -0.165 | 5.81 (inactive) | 1.26 (inactive) | 0.579 (inactive) | 0.349 (inactive) | -0.227 | -1.21 (inactive) | -0.747 (inactive) | -1.67
8 | COc1ccc(CCNC(=O)[C@@]2(c3ccc([N+](=O)[O-])cc3)CC(=O)N(C3CCCCC3)[C@@H]2c2ccc(CO)cc2)cc1 | 1.31 (inactive) | 0.213 | 0.965 (inactive) | -0.0966 (inactive) | 1.03 (inactive) | -0.383 (inactive) | -0.112 | -1.05 (inactive) | 0.479 (inactive) | 0.0392
9 | NC(=O)[C@H]1[C@@H]2C(=O)O[C@@H](c3ccccc3)[C@@H](c3ccccc3)N2[C@@H](c2ccc(OCCO)cc2)[C@]12C(=O)Nc1ccc(C#CCCO)cc12 | -0.628 (inactive) | 0.0753 | 6.95 (inactive) | 1.05 (inactive) | -1.02 (inactive) | 0.466 (inactive) | -0.671 | 2.03 (inactive) | 1.03 (inactive) | 1.13
10 | OCCCC1=CC(c2ccc(CN3CCCC3)cc2)N(Cc2cc3c(cc2Br)OCO3)CC1 (stereo not given) | 0.0676 (inactive) | 0.192 | 3.7 (inactive) | 0.63 (inactive) | 0.795 (inactive) | 0.601 (inactive) | -0.187 | -3.1 (inactive) | -1.21 (inactive) | -1.2
11 | COc1ccc(CCNC(=O)[C@@H]2c3ccccc3C(=O)N(C3CCCCC3)[C@H]2c2ccc(CO)cc2)cc1 | -0.71 (inactive) | -0.0149 | 2.58 (inactive) | 0.163 (inactive) | 1.71 (inactive) | 0.0567 (inactive) | 0.491 | -0.415 (inactive) | -0.546 (inactive) | -2.31
12 | CN(C)C(=O)[C@]1(CCC(=O)OC(C)(C)C)N=C(c2ccc(OCCCO)cc2)O[C@@H]1c1ccccc1CN=[N+]=[N-] | 0.636 (inactive) | -0.182 | 29.8 (active) | 25.2 (active) | 2.29 (inactive) | 3.77 (inactive) | -0.175 | 0.629 (inactive) | 2.22 (inactive) | 1.19
13 | C=C(/C(=C/C[C@H](OC(C)=O)c1ccc(CO)o1)c1cnc2ccccc2c1)C(C)C | -0.0554 (inactive) | 0.215 | 3.56 (inactive) | 0.625 (inactive) | 0.589 (inactive) | 0.0124 (inactive) | 0.38 | -0.306 (inactive) | -0.246 (inactive) | -0.219
14 | C[C@@H]1NC(=O)[C@@H](Cc2ccccc2)NC(=O)[C@@]23C(=O)N[C@@H](Cc4ccccc4)C2[C@H](C)[C@@]2(C)O[C@H]2C3/C=C/C/C=C\CNC1=O (stereo not given in full) | -1.02 (inactive) | -0.0046 | 1.92 (inactive) | 0.581 (inactive) | 0.638 (inactive) | 0.159 (inactive) | -0.177 | 0.722 (inactive) | -0.614 (inactive) | 0.523
15 | CCCCCN1CC=CC23O[C@@H]4/C=C\CCCOC(=O)C4[C@H]2C(=O)N(C(C)CO)[C@@H]3C1=O (stereo not given in full) | 1.2 (inactive) | -0.0984 | 1.47 (inactive) | 0.175 (inactive) | 2.32 (inactive) | 0.503 (inactive) | 0.566 | 0.825 (inactive) | 0.19 (inactive) | 1.03
16 | C=C[C@H]1C(C(=O)OCC)=CC[C@@H](c2ccccc2)N1S(=O)(=O)c1ccc(C)cc1 | -1.11 (inactive) | 0.457 | 7.17 (inactive) | 1.56 (inactive) | 0.43 (inactive) | 0.509 (inactive) | -0.518 | 0.09 (inactive) | -0.613 (inactive) | 0.14
17 | C#CCN(Cc1ccccc1Br)[C@H](/C=C/c1ccccc1)[C@@H](O)Cc1ccccc1 | 1.47 (inactive) | 0.0999 | 1.22 (inactive) | 0.535 (inactive) | -0.553 (inactive) | 0.132 (inactive) | -0.135 | -0.193 (inactive) | 0.109 (inactive) | -0.639
18 | C=C(COC)/C(=C/C[C@H](OC(=O)c1ccncc1)c1ccccc1OCCO)c1cc(C(=O)OC)ccc1OC | -0.604 (inactive) | 0.307 | 14 (active) | 2.43 (inactive) | 2.72 (inactive) | 0.773 (inactive) | 0.0976 | -1.21 (inactive) | 0.0788 (inactive) | -1.62
19 | CO[C@H]1O[C@H](CO)[C@@H](OC(=O)Nc2ccc(Br)cc2)[C@@H]2OC(=O)[C@@H](Cc3ccccc3)C/C=C/C[C@H](Cc3ccccc3)C(=O)O[C@@H]12 | 0.931 (inactive) | 0.057 | 3.36 (inactive) | 0.956 (inactive) | -1.12 (inactive) | 1.35 (inactive) | 0.311 | 0.647 (inactive) | 0.263 (inactive) | 0.0979
20 | O=C1O[C@@H](c2ccccc2)[C@@H](c2ccccc2)N2[C@@H](c3ccc(O)cc3)[C@]3(C(=O)Nc4ccc(C#CCCO)cc43)[C@@H](C(=O)N3CCN(c4ncccn4)CC3)[C@H]12 | 1.81 (inactive) | 0.348 | 1.97 (inactive) | 1.01 (inactive) | -0.834 (inactive) | 0.516 (inactive) | -0.138 | 0.941 (inactive) | -0.341 (inactive) | 0.594
21 | C=CC[C@H](OC(=O)Nc1ccc(SC)cc1)c1ccc(O)c2ccccc12 | -1.2 (inactive) | 0.27 | 29.5 (active) | 16.8 (active) | 2.22 (inactive) | 1.63 (inactive) | 0.76 | -5.83 (inactive) | -1.41 (inactive) | -0.0589
